Results: PubChem BioAssay AID1159580 (chemical genetic matrix, 2015)
In all, about 5,500 compounds went through this assay and about 2,000 (36%) were called active. Inconclusive results (about 18%) are left out. Rule as the data show it: active = normalized growth mostly below about 0.91 (no sharp cut-off); inconclusive = no clear call, values can overlap the other calls; inactive = mostly above about 0.92. The list shows a part of the results.

Experiment: chemical genetic growth profiling, strain panel (AID 1159580);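 also: tested at 20 µM; growth read once vehicle control cultures reached saturation at 30 °C; 1 = growth at the plate median or of vehicle wells; lower values mean less growth of the strain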
Details: S. cerevisiae deletion strains, growth OD

Measured: normalized growth

C/C1=C/CC(C)(C)/C=C/C/C(C)=C/CC1
active: locus YLR039C, strain RIC1, stronger effect = lower value 0.651 | locus YMR307W, strain GAS1, stronger effect = lower value 0.536 | locus YOR184W, strain ser1, stronger effect = lower value 0.865 | locus YPL055C, strain LGE1, stronger effect = lower value 0.76
inactive: locus YJR066W, strain TOR1, stronger effect = lower value 0.986 | locus YKL009W, strain mrt4, stronger effect = lower value 0.962 | locus YKL068W, stronger effect = lower value 0.991 | locus YKL085W, strain MDH1 (second series), stronger effect = lower value 0.963 | locus YKL085W, strain MDH1, stronger effect = lower value 0.963 | locus YKL160W, strain elf1, stronger effect = lower value 1.02 | locus YKR001C, strain vps1, stronger effect = lower value 0.98 | locus YKR026C, strain gcn3, stronger effect = lower value 0.983 | locus YKR091W, strain srl3, stronger effect = lower value 0.987 | locus YLL001W, strain dnm1, stronger effect = lower value 1 | locus YLL026W, stronger effect = lower value 0.99 | locus YLL041C, strain sdh2, stronger effect = lower value 0.998 | locus YLR027C, strain aat2, stronger effect = lower value 1.01 | locus YLR058C, strain SHM2, stronger effect = lower value 1.01 | locus YLR102C, strain apc9, stronger effect = lower value 1.01 | locus YLR113W, strain HOG1, stronger effect = lower value 1.02 | locus YLR221C, strain rsa3, stronger effect = lower value 0.961 | locus YLR258W, strain gsy2, stronger effect = lower value 0.998 | locus YLR262C, strain YPT6 (second series), stronger effect = lower value 0.994 | locus YLR262C, strain YPT6, stronger effect = lower value 0.789 | locus YLR268W, strain sec22, stronger effect = lower value 1 | locus YLR320W, strain mms22, stronger effect = lower value 0.968 | locus YLR330W, strain CHS5, stronger effect = lower value 0.974 | locus YLR342W, strain FKS1 (second series), stronger effect = lower value 0.986 | locus YLR342W, strain FKS1, stronger effect = lower value 0.989 | locus YLR357W, strain rsc2, stronger effect = lower value 0.968 | locus YLR370C, strain arc18, stronger effect = lower value 1.01 | locus YLR371W, strain rom2, stronger effect = lower value 0.998 | locus YLR384C, strain iki3, stronger effect = lower value 0.984 | locus YLR418C, strain cdc73, stronger effect = lower value 0.929 | locus YML016C, strain PPZ1, stronger effect = lower value 1.04 | locus YML032C, strain rad52, stronger effect = lower value 0.99 | locus YML120C, strain ndi1, stronger effect = lower value 1 | locus YML124C, strain tub3, stronger effect = lower value 1.01 | locus YMR058W, strain fet3, stronger effect = lower value 0.992 | locus YMR078C, strain ctf18, stronger effect = lower value 1.01 | locus YMR125W, strain sto1, stronger effect = lower value 1.01 | locus YMR129W, stronger effect = lower value 0.992 | locus YMR205C, strain PFK2, stronger effect = lower value 0.994 | locus YMR223W, strain ubp8, stronger effect = lower value 1 | locus YMR231W, strain pep5, stronger effect = lower value 0.966 | locus YNL067W, strain RPL9B, stronger effect = lower value 0.869 | locus YNL071W, strain lat1, stronger effect = lower value 0.998 | locus YNL183C, strain NPR1, stronger effect = lower value 0.995 | locus YNL209W, strain ssb2, stronger effect = lower value 1 | locus YNL233W, strain BNI4, stronger effect = lower value 0.96 | locus YNL250W, strain rad50, stronger effect = lower value 0.973 | locus YNL271C, strain bni1, stronger effect = lower value 0.998 | locus YNL298W, strain CLA4, stronger effect = lower value 0.989 | locus YNL307C, strain MCK1, stronger effect = lower value 1.02 | locus YNL322C, strain KRE1 (second series), stronger effect = lower value 0.979 | locus YNL322C, strain KRE1, stronger effect = lower value 0.973 | locus YNR049C, strain mso1, stronger effect = lower value 0.976 | locus YNR052C, strain pop2, stronger effect = lower value 0.964 | locus YOL006C, strain TOP1, stronger effect = lower value 0.917 | locus YOL012C, strain htz1 1.09 | locus YOL147C, strain pex11, stronger effect = lower value 1.02 | locus YOR001W, strain rrp6, stronger effect = lower value 0.944 | locus YOR061W, strain CKA2, stronger effect = lower value 1.03 | locus YOR069W, strain VPS5, stronger effect = lower value 1.02 | locus YOR070C, strain gyp1, stronger effect = lower value 0.983 | locus YOR080W, strain dia2, stronger effect = lower value 0.969 | locus YOR083W, strain WHI5, stronger effect = lower value 1.02 | locus YOR106W, strain vam3, stronger effect = lower value 0.995 | locus YOR136W, strain idh2, stronger effect = lower value 0.995 | locus YOR144C, strain elg1, stronger effect = lower value 1.01 | locus YOR231W, strain MKK1, stronger effect = lower value 1.02 | locus YOR265W, strain rbl2, stronger effect = lower value 0.997 | locus YOR270C, strain vph1, stronger effect = lower value 0.932 | locus YOR290C, strain snf2, stronger effect = lower value 0.995 | locus YOR316C, strain cot1, stronger effect = lower value 1.01 | locus YPL051W, strain arl3, stronger effect = lower value 0.991 | locus YPL078C, strain atp4, stronger effect = lower value 1.01 | locus YPL106C, strain sse1, stronger effect = lower value 1.03 | locus YPL240C, strain hsp82, stronger effect = lower value 1.02 | locus YPL241C, strain CIN2, stronger effect = lower value 1.02 | locus YPL256C, strain CLN2, stronger effect = lower value 1.06 | locus YPR119W, strain clb2, stronger effect = lower value 1.01 | locus YPR141C, strain kar3, stronger effect = lower value 1 | locus YPR163C, strain tif3, stronger effect = lower value 1.01 | locus YPR167C, strain met16, stronger effect = lower value 1.01 | strain wtn01, stronger effect = lower value 0.993
